PubChem BioAssay (NCI)
About 83,000 compounds went through this panel and 20% of them were active in at least one assay; those are over-represented in the sample as a whole.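 In brief: 96-well plates, 48 h treatment, single concentration, percent growth endpoint.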 Unmarked numbers belong to inactive results. The source made the active and inactive calls. The calls were made as follows: active = growth percent below 10; inactive = the rest.

Legend:
Experiment in all cases: NCI-60 one-dose screen, 48 h (100 = growth as untreated, 0 = no growth, -100 = all killed)
HT29 colon = details: 10 µM unless noted
SNB-75 CNS = details: 10 µM unless noted
SNB-19 CNS = details: 10 µM unless noted
U251 CNS = details: 10 µM unless noted
PC-3 prostate = details: 10 µM unless noted
UACC-62 melanoma = details: 10 µM unless noted
LOX IMVI melanoma = details: 10 µM unless noted
SK-MEL-28 melanoma = details: 10 µM
SK-MEL-2 melanoma = details: 10 µM unless noted
SK-MEL-5 melanoma = details: 10 µM unless noted

Structure (SMILES)	growth (HT29 colon)	growth (SNB-75 CNS)	growth (SNB-19 CNS)	growth (U251 CNS)	growth (PC-3 prostate)	growth (UACC-62 melanoma)	growth (LOX IMVI melanoma)	growth (SK-MEL-28 melanoma)	growth (SK-MEL-2 melanoma)	growth (SK-MEL-5 melanoma)
COc1ccc(S(=O)(=O)N(Cc2ccc3c(n2)C=CC(C)(C)O3)C2CCC2)cc1OC	3.8% (active)	-12.5% (active)	8.75% (active)	0.365% (active)	-3.05% (active)	-14.7% (active)	-40.6% (active)	-18.8% (active)	-37.5% (active)	
CN(O)c1nc(N(C)O)nc(N2CCOCC2)n1	23.7%	29.2%	32.8%	31.5%	58.9%	29.1%	25.4%	61.1%	62.6%	
Cc1sc2ncnc(Sc3nc4ccccc4[nH]3)c2c1C	-64.4% (active)	-85.4% (active)	-21.7% (active)	-80.9% (active)	-43.3% (active)	-91.8% (active)	-80% (active)	-92.5% (active)	-81.6% (active)	
CC(C)CCOc1ccc(-c2n[nH]c(C(F)(F)F)c2-c2cncc(C#N)c2)c(O)c1	48.9%	30.1%	13.1%	2.85% (active)	1.74% (active)	17.5%	5.15% (active)	33.7%	-13.8% (active)	
COc1ccc(C2=C(c3cccc(OC)c3)C(=O)c3ccc(C)nc3C2=O)cc1	87.8%	23.6%	43.9%	37.6%	52.1%	46.7%	30.6%	50.7%	42.8%	
O=c1oc2ccc(F)cc2c(=O)n1-c1ccc(F)cc1F	97.1%	2.33% (active)	38.1%	13.6%	16.1%	3.17% (active)	14.2%	23%	-11.8% (active)	
O=C(CCc1nnc2sc(COc3ccccc3)nn12)c1nc2ncccc2[nH]1	106%	79.8%	100%	101%	96.5%	91.8%	91.8%	107%	102%	
COc1cc(C(C)n2cc(-c3ccccc3)nn2)ccc1OC1CCCC1 (centres undefined)	82.4%	75.5%	79.2%	79%	65.2%	63.6%	60.6%	98.8%	72.9%	
O=C(NCc1ccccc1)C1CN(c2ccc(Cl)cc2)N(c2ccc(Cl)cc2)C1=O (centres undefined)	48.8%	82.9%	84.9%	84.2%	67.9%	58.7%	88.4%	88.9%	85.8%	
CCOC(=O)c1c(C=O)nc2ccccc2c1/C=C/c1ccc(Cl)cc1	112%	79.7%	92.8%	92.6%	91.4%	102%	96.9%	103%	105%	
O=c1c2cc(F)cc(Cl)c2sc2c(Cl)nc3ccccc3c12	101%	84.6%	96.5%	105%	98.9%	92.2%	80.9%	108%	108%	
Cn1nc(C(F)(F)F)c(-c2ccc(Cl)c(C(F)(F)F)c2)c1-c1ccc(OCc2ccc(Cl)cc2)cc1O	20.4%	47.7%	19.2%	0.822% (active)	3.78% (active)	19.7%	5.24% (active)	31.2%	1.95% (active)	
COc1ccc(-c2nocc2-c2cccs2)cc1	114%	89.4%	102%	110%	101%	93.3%	108%	103%	103%	
CCN1CCN(C(=S)SCC(=O)Nc2nc3ccc(C)cc3s2)CC1	102%	89%	102%	110%	88.8%		3.49% (active)	108%	105%	
COc1cc(C2C3=C(COC3=O)N(CCO)c3cc4c(cc32)OCCO4)cc(OC)c1O (centres undefined)	3.06% (active)	-17.9% (active)	26.8%	19.7%	27.2%	33.5%	33%		76.5%	
COc1ccc(-n2c(C(O)c3ccccc3)nn(CN3CCOCC3)c2=S)cc1 (centres undefined)	109%	87.4%	92.7%	95.2%		95.8%	95.4%	89.2%		112%
CC1CCCCN1CCCNC(=O)c1ccc2c(c1)sc1nc(-c3ccc(F)cc3)cn12 (centres undefined)	92.8%	83.5%	104%	99.1%	83.8%	100%	93.1%	104%	103%	
S=C1CCCC(=S)N1	103%	99%	103%	101%		96%	96.8%	106%	102%	107%
O=C1C(=O)c2c(ccc3ccccc23)-c2ccccc21	61.5%	26.2%	18.9%	1.64% (active)	5.79% (active)	-25.2% (active)	-33.2% (active)		-68.8% (active)	
C#CCn1cc(C=C2C(=O)N(C)C(=O)N(C)C2=O)c2cc(Cl)ccc21	118%	91.6%	105%	113%	103%	94%	96.8%	113%	95.5%	
CCOC(=O)C1(Cc2ccccc2)CCN(Cc2cccc(OC)c2O)CC1	22.2%	37.7%	14.9%	3.94% (active)		-7.92% (active)	5.51% (active)	38%	9.33% (active)	-33.4% (active)
COC(=O)C1=C(C)NC(C)=C(C(=O)OC)C(N2C(=O)CCC2=O)C1 (centres undefined)	98.5%	77.3%	99.9%	87.7%		83.8%	82.4%	95.5%	99.1%	102%
O=c1oc2ccc(Br)cc2c(=O)n1-c1ccc(F)cc1F	97.7%	-12.1% (active)	12.5%	7.07% (active)	0.771% (active)	-0.768% (active)	12.6%	20.3%	-16.1% (active)	
COc1cc(/C=C2\CN(S(=O)(=O)c3ccccc3)C/C(=C\c3cc(CN4CCCC4)c(O)c(OC)c3)C2=O)cc(CN2CCCC2)c1O	-9.09% (active)	20.2%	12.2%	-21.7% (active)		-60% (active)	-75.4% (active)	10.5%	-0.727% (active)	20.7%
COc1cc(/C=C/C(=O)c2ccc(Cl)cc2)cc(CN2CCCCC2)c1O	19.4%	70.9%	85.4%	74.6%		87.4%	87.4%	97.9%	108%	90.7%
CC(C)C[C@H](C(=O)N[C@@H](C)C(N)=O)N1CC=CCN(O)S1(=O)=O	93.1% [5 µM]	87.4% [5 µM]	86.2% [5 µM]	107% [5 µM]	100% [5 µM]	108% [5 µM]	95.6% [5 µM]		103% [5 µM]	
COC(=O)[C@H](NC(=O)C1(C)CCC[C@]2(C)[C@H]3C[C@H]4C(C(C)C)=C[C@]3(CC[C@@H]12)[C@@H]1C(=O)CCC(=O)[C@@H]14)C(C)C (some centres undefined)	109%	83.7%	92.9%	99.1%	90.8%	84.4%	90.5%	99.7%	116%	
O=c1oc2ccc(I)cc2c(=O)n1-c1ccc(I)cc1F	28.3%	-22.6% (active)	21.2%	1.81% (active)	3.97% (active)	-28.6% (active)	4.98% (active)		-29.7% (active)	
O=C(Nc1ccc(I)cc1F)c1cc(F)ccc1O	25.6%	-20.7% (active)	16.8%	-16.8% (active)	3.39% (active)	-21.9% (active)	0.316% (active)	-5.23% (active)	-35.8% (active)	
COC(=O)C1=Nc2ccc(F)cc2/C1=C/c1sc(=S)[nH]c1O	8.16% (active)	11.6%	30.4%	8.56% (active)		53.6%	13%	59.4%	39.5%	-41% (active)
